According to PubChem BioAssay (EPA / NIEHS):
Activity calls are given as the source filed them. How the source made its calls: active means hit-call score of the fitted dose curve at least 0.9, where 1 is the maximum; inactive means score below 0.9.

Assay: CCTE_Padilla_ZF_144hpf_TERATOSCORE: (Legacy) CCTE's 144 Hour Post-fertilization zebrafish Assay Teratoscore, Padilla Lab (AID 2283679);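 on AC50: teratogenicity score from eye scoring of death hatching and malformations at 144 hpf; higher score means more developmental defects relative to DMSO baseline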
Excerpt: CCTE_Padilla_ZF_144hpf is a whole embryo, multiplexed assay. Zebrafish embryos were exposed to chemicals starting 6 hr post-fertilization for 5 days in 96-well plates. Developing larvae were examined microscopically daily for malformation and mortality.CCTE_Padilla_ZF_144hpf_TERATOSCORE is one of one assay component(s) measured or calculated from the CCTE_Padilla_ZF_144hpf assay. It is designed to make measurements of developmental malformations and mortality as detected with brightfield microscopy.Data from the assay component CCTE_Padilla_ZF_144hpf_TERATOSCORE was analyzed into 1 assay endpoint. This assay endpoint, CCTE_Padilla_ZF_144hpf_TERATOSCORE, was analyzed in the positive analysis fitting direction relative to DMSO as the negative control and baseline of activity. Using a type of morphological reporter, gain-of-signal activity can be used to understand changes in developmental defect as they relate to the whole embryo. To generalize the intended target to other relatable targets, this assay endpoint is annotated to the malformation intended target family, where the subfamily is total.
Zebrafish husbandry: Wild type adult zebrafish (Danio rerio; undefined outbred stock obtained from Aquatic Research Organisms, Hampton, NH, 03842) were housed in an AAALAC-approved animal facility at 28C with a 14:10 h light: dark cycle (lights on at 08:30 h). Adult fish (2-3 females per male; density = 15-20 adults per tank) were kept in one of several 9-liter (L) flow-through colony tanks (Aquaneering Inc., San Diego, CA). All adults in a colony tank were placed in a 2 L (static) breeding tank (Aquatic Habitats, Apopka, FL) one hour prior to light onset. Typically, adults from two to three colony tanks were mated on the same day. Two hours after light onset the adults were returned to the colony tank. All embryos were gathered from each breeder tank, pooled, and placed in a 28C water bath for 2 h, followed by two washes with 0.06% bleach (v/v) in 10% Hanks' Balanced Salt Solution (13.7 mM NaCl 0.54 mM KCl, 25 uM Na2HPO4, 130 uM CaCl2 100 um MgSO4 and 420 um NaHCO3,), hereafter referred to as Hanks' solution, for 5 min in order to remove any residual bacteria or fungi. Immediately following washing, the embryos were examined, and healthy embryos were separated from dead or unfertilized eggs and moved into fresh Hanks'. Single Concentration Study: The chemicals were arrayed on a 96-well stock plate, 80 chemicals per plate, 20 mM concentration of each, with 16 DMSO (vehicle) controls. The embryos were exposed to the chemicals (80 Mfinal concentration, renewed daily) by immersion from 0 dpf until 5 dpf. Eighty micromolar was chosen as the highest concentration for two reasons (1) because the stock solutions were prepared at 20 mM in 100% DMSO. On 6 dpf, each embryo/larva was assessed for viability, hatching status and malformations. There were 4 embryos per concentration per chemical (each embryo on a separate microtiter plate). […] Chemical exposures: Zebrafish embryos were exposed in 96-well plates. Briefly, on day 0, approximately 6-8 h after fertilization, zebrafish embryos (with chorions) were placed 1 embryo per well in Millipore Multiscreen Nylon mesh plates (catalog number MANMN4050, Millipore Corp, Bedford, MA) and exposed to nominal concentrations of the chemicals. In each well, 1 ul of the chemical in DMSO from the stock plate was diluted with 250 ul of 10% Hanks' solution; the final DMSO concentration was 0.4% (v/v) in all wells; vehicle controls receives DMSO only. Each plate was sealed with a non-adhesive material (Type A, BioRad, Hercules, CA), covered with a lid, and wrapped in Parafilm to minimize evaporation. All embryos and larvae were kept in a 26C incubator with a 14:10 h light-dark cycle (with lights on at 08:30 h and off at 22:30 h). […]

SMILES	outcome	AC50
CNC(=O)N(C)c1nnc(C(C)(C)C)s1	inactive	–
Clc1nc(Cl)nc(Nc2ccccc2Cl)n1	–	52 µM (active)
Cn1c(-c2ccccc2)cc(-c2ccccc2)[n+]1C	inactive	–
Clc1cccc(C(Cl)(Cl)Cl)n1	inactive	–
COCc1cnc(C2=NC(C)(C(C)C)C(=O)N2)c(C(=O)O)c1 (stereo not given)	–	5.5 µM (active)
Cc1ccc(N=CN(C)C=Nc2ccc(C)cc2C)c(C)c1	–	27.5 µM (active)
CCN(CC)C(=O)C(C)Oc1cccc2ccccc12 (stereo not given)	inactive	–
CCSC(=O)N1CCCCCC1	inactive	–
CC1(C)CON(Cc2ccccc2Cl)C1=O	inactive	–
CNC(=O)Oc1cccc2ccccc12	–	60.8 µM (active)
COC(=O)c1c(C(F)F)nc(C(F)(F)F)c(C2=NCCS2)c1CC(C)C	–	51.4 µM (active)
CCCN(CC)CC1COC2(CCC(C(C)(C)C)CC2)O1 (stereo not given)	–	62.9 µM (active)
CCCCC(O)(Cn1cncn1)c1ccc(Cl)cc1Cl (stereo not given)	–	36.5 µM (active)
Cc1cc(C)nc(Nc2ccccc2)n1	inactive	–
CCC(C)n1c(=O)[nH]c(C)c(Br)c1=O (stereo not given)	inactive	–
COC(=O)NS(=O)(=O)c1ccc(N)cc1	inactive	–
Cc1c(COC(=O)[C@@H]2[C@H](/C=C(\Cl)C(F)(F)F)C2(C)C)cccc1-c1ccccc1	–	0.623 µM (active)
CS(=O)(=O)c1cc(C(F)(F)F)ccc1C(=O)c1cnoc1C1CC1	inactive	–
CC1(C)C(C(=O)OC(C#N)c2cccc(Oc3ccccc3)c2)C1(C)C (stereo not given)	–	1.44 µM (active)
COC(=O)N(C(=O)N1CO[C@@]2(C(=O)OC)Cc3cc(Cl)ccc3C2=N1)c1ccc(OC(F)(F)F)cc1	–	1.57 µM (active)

SMILES	outcome	AC50
COc1ccc(-c2ccccc2)cc1NNC(=O)OC(C)C	–	17.8 µM (active)
N#Cc1c(Cl)cccc1Cl	inactive	–
CC(C)C1(C)N=C(c2ncccc2C(=O)O)NC1=O (stereo not given)	inactive	–
C=CCOC(=O)C(C)(C)OC(=O)c1cc(-n2c(=O)cc(C(F)(F)F)n(C)c2=O)ccc1Cl	–	0.00588 µM (active)
COCC(=O)N(c1c(C)cccc1C)C(C)C(=O)OC (stereo not given)	inactive	–
Cc1cnc(C2=NC(C)(C(C)C)C(=O)N2)c(C(=O)O)c1 (stereo not given)	inactive	–
CC(C)Nc1nc(Cl)nc(NC(C)C)n1	inactive	–
O=P(O)(O)CCCl	inactive	–
N#Cc1c[nH]cc1-c1cccc2c1OC(F)(F)O2	–	4.19 µM (active)
CN/C(=N\[N+](=O)[O-])NCc1cnc(Cl)s1	inactive	–
CC(C)N1C(=O)N(c2ccccc2)CSC1=NC(C)(C)C	–	1.48 µM (active)
CCN(CC)c1nc(C)cc(OP(=S)(OC)OC)n1	–	14.8 µM (active)
CCCCOCN(C(=O)CCl)c1c(CC)cccc1CC	–	5.42 µM (active)
COC(=O)NC(=S)Nc1ccccc1NC(=S)NC(=O)OC	–	0.486 µM (active)
CC1(C)C(C=C(Cl)Cl)C1C(=O)OC(C#N)c1cccc(Oc2ccccc2)c1 (stereo not given)	–	0.284 µM (active)
CCCCC(C#N)(Cn1cncn1)c1ccc(Cl)cc1 (stereo not given)	–	62.6 µM (active)
COP(=S)(OC)Oc1ccc([N+](=O)[O-])c(C)c1	–	50 µM (active)
Cc1nc(N(C)C)nc(OC(=O)N(C)C)c1C	inactive	–
CC1(C)CCC(=Cc2ccc(Cl)cc2)C1(O)Cn1cncn1 (stereo not given)	–	253 µM (active)
CC(C)=CC1C(C(=O)OCc2coc(Cc3ccccc3)c2)C1(C)C (stereo not given)	–	1.71 µM (active)
